ELG1 genotoxic – qHTS screen for small molecules that induce genotoxicity in human embryonic kidney (HEK293T) cells expressing luciferase-tagged ELG1 | 330,000 tested, 1.3% active | Potency, µM (doses to about 46 µM), for inactives: at the highest dose activity change, positive = activation, most hits filed as activators | HEK293T ELG1-luciferase reporter, luminescence, 16 h; further: % of control where 0% means no effect; nearly all actives have a fitted effect of over 60% in size
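Quantitative HTS format in 1536-well plates. HEK293T ELG1-luciferase reporter cells receive test compound and are incubated 16 hr at 37 °C, 5% CO2; ONE-Glo added, 30 min room temperature, then luminescence read.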
NPC1 promoter act – qHTS Assay for NPC1 Promoter Activators. Potency, µM (top dose mostly 9.22 µM), for inactives: top-dose activation, most hits filed as activators. Huh7 NPC1 promoter luciferase reporter, 24 h. AID 485313, 2010. 320,000 tested, 2.4% active; further: % of control where 0% means no effect; nearly all actives have a fitted effect of over 60% in size
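Quantitative HTS used a cell-based reporter: Huh7 cells stably bearing the NPC1 promoter upstream of luciferase were treated with compounds for 24 h, and promoter activation was read as luminescence.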
Rab9 promoter act – qHTS Assay for Rab9 Promoter Activators. Huh7 Rab9 promoter-luciferase reporter, luminescence, 24 h. Potency, µM (series often up to 9.22 µM), without a hit: at the highest dose activation, negative = inhibition, usual class: activators. 320,000 tested, 2.8% active. AID 485297, 2010; further: % of control where 0% means no effect; nearly all actives have a fitted effect of over 60% in size
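Quantitative HTS format; Huh7 Rab9-luciferase reporter cells (1500/well) receive compound 2 h post-plating, incubate 24 h at 37 °C, then get luciferase reagent for 10 min before luminescence reading.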
Luc counter – Counterscreen for Luciferase (Kinase-Glo TM) Inhibition | Luciferin 4-monooxygenase (Photuris pensylvanica), Q27757 | Kinase-Glo luciferase, ATP luminescence, 8 min | Potency, µM (highest dose often 38.3 µM), inactives show at the highest dose activity change, negative = inhibition, hits mostly inhibitors | 200,000 tested, 0.28% active; further: on the % scale 0 is the no-effect control and ±100 the full control effect; nearly all actives have a fitted effect of over 60% in size
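Kinase-Glo luciferase light output from ATP and luciferin was measured with 10 uM ATP, within the enzyme's linear range. Buffer: 50 mM imidazole pH 7.2, 50 mM KCl, 7 mM MgCl2, 0.01% Tween 20, 0.05% BSA; luminescence read after 8 min at ambient temperature.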
SMN2 splice enh – qHTS Assay for Enhancers of SMN2 Splice Variant Expression. HEK293 SMN2-luciferase splicing reporter, luminescence, 30-36 h. 210,000 tested, 2.8% active. Potency, µM (titrated, usually from 46.1 µM), for inactives: at the top dose activity change, positive = activation, usual class: activators; further: % of control where 0% means no effect; nearly all actives have a fitted effect of over 55% in size
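HEK293 cells carry an SMN2 minigene-luciferase reporter in which exon 7 inclusion puts luciferase in frame. Cells were seeded at 2000 cells/well, attached for 10-12 hours, then exposed to compounds for 30-36 hours at 37C before ONE-Glo luminescence.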
FLuc counter – qHTS profiling assay for firefly luciferase inhibitor/activator using purifed enzyme and Km concentrations of substrates (counterscreen for miR-21 project); Luciferin 4-monooxygenase (Photinus pyralis), P08659; Potency, µM (doses to about 57.5 µM), for inactives: at the top dose activity change, negative = inhibition, most hits filed as inhibitors; 360,000 tested, 6.9% active; purified FLuc, Km substrates, luminescence inhibition; AID 588342, 2011;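 further: plate controls were vehicle for no effect and reference inhibitor for full effect; nearly all actives have a fitted effect of over 55% in size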
Target sequence (P08659 whole entry, looked up): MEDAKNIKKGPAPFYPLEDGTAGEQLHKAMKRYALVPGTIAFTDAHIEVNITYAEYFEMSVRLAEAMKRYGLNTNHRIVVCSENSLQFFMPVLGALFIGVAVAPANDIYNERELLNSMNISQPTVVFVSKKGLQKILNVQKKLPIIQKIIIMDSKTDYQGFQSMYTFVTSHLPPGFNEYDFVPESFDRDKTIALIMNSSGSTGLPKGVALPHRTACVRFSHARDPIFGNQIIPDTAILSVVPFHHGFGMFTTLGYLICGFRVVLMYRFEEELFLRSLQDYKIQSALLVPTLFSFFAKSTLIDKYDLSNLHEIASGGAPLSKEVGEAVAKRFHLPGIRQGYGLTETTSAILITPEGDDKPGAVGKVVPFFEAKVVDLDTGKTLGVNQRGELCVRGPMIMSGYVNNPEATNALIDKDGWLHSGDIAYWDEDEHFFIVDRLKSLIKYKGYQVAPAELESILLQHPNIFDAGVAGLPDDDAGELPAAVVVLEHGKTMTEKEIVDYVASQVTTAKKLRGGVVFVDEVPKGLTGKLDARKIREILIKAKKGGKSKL
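Purified P. pyralis luciferase, 10 nM final, with Km-level 10 uM D-luciferin and 10 uM ATP in 50 mM Tris acetate pH 7.5, 10 mM Mg acetate, 0.01% Tween-20, 0.05% BSA; 6-point qHTS titration about 60 µM downward; luminescence read.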
The depositor's hits bear a star; ? = inconclusive; / = no result given; [ ] = remark or other dose. Most compounds without a hit are left out; they make up all but 7.5% or so of the library. The call rests on the fitted dose curve; in most records, active means well fitted curve in the direction sought with a large enough effect; inconclusive means small, poorly fitted or top-dose-only effect, or another doubt; inactive means no such curve, though single readings can be large; an effect the other way counts as inactive or inconclusive. Potency means the concentration at half of the fitted maximal effect.

SMILES	ELG1 genotoxic	NPC1 promoter act	Rab9 promoter act	Luc counter	SMN2 splice enh	FLuc counter
COc1ccc(CC(=O)n2nc(-c3ccc(Cl)cc3)nc2NCc2ccco2)cc1	14.2%	?	3.16µM*	-5.5%	?	-2.1%
CCC(=O)Nc1ccc2ccccc2c1	13.4%	3.9%	1.5%	-2.7%	29.0%	?
O=C(CC1C(=O)NCCN1CC1CCCCC1)NCc1ccc(F)cc1F (centres undefined)	?	2.82µM*	2.82µM*	-4.2%	/	?
COc1ccc(-c2cc(C(F)(F)F)c(C#N)c(SCC(=O)O)n2)cc1OC	-1.4%	2.0%	0.3%	/	/	5.2%
O=C(COC(=O)c1ccco1)Nc1ccc(Br)cc1	-1.2%	1.7%	2.9%	9.5%	-4.8%	9.53µM*
CCOC(=O)c1ccc2nc(NC(=O)c3cccs3)sc2c1	?	0.708µM*	0.501µM*	-25.1%	3.98µM*	1.2µM*
c1ccc(CN2CCN(c3cnc4ccccc4n3)CC2)cc1	?	?	?	/	/	19µM*
N=C1/C(=C\c2ccc(OC(=O)c3ccccc3)cc2)C(=O)N=C2SC(N3CCOCC3)=NN12	12.2%	-3.2%	3.8%	/	/	?
CC(O)c1cccc(N=Cc2ccc3ccccc3c2O)c1 (centres undefined)	-1.5%	-5.5%	2.3%	/	/	26.9µM*
O=C(Cc1ccc(F)cc1)NCCS(=O)(=O)N1CCN(c2cccc(Cl)c2)CC1	-13.7%	3.1%	-2.8%	/	/	5.8%
CC(Oc1cc2oc(=O)c3c(c2cc1Cl)CCC3)C(=O)NCCCn1ccnc1 (centres undefined)	0.3%	-0.4%	-3.5%	/	/	-1.8%
S=C(N/N=C/c1ccc2ncccc2c1)Nc1cccnc1	-5.5%	-11.5%	-4.9%	-7.8%	-10.4%	6.75µM*
CCOC(=O)c1cnn(-c2ncnc3c2oc2ccccc23)c1N	1.64µM*	1.26µM*	1.12µM*	-4.5%	10µM*	1.07µM*
COc1ccc(CCC(=O)N(C)CC(=O)Nc2ccc(Cl)c(C(F)(F)F)c2)cc1	-7.9%	-2.3%	-2.6%	/	/	1.3%
CCC(C)(C)NC(=O)C(c1ccc(OC)cc1)N(Cc1cccs1)C(=O)CCC(=O)Nc1cc(C)on1 (centres undefined)	-5.3%	-6.1%	0.631µM*	0.3%	-12.2%	2.4%
CC1=NN(c2ccccc2)C(=O)/C1=C\c1cc(C)n(-c2ccccc2)c1C	?	27.5%	22.6%	-1.6%	-23.9%	0.536µM*
Cc1ccccc1CNC(=O)c1ccc(CS(=O)Cc2ccc(Cl)cc2)o1 (centres undefined)	/	/	/	/	/	-9.8%
COCCNc1c(-c2ccc(OC)c(OC)c2)nc2ccc(Cl)cn12	-6.0%	-3.2%	-1.8%	-0.6%	/	-2.7%
Nc1c(C(=O)Nc2ccccc2)sc2nc(-c3ccco3)ccc12	5.7%	?	?	-2.7%	2.2%	12µM*
COc1ccc(S(=O)(=O)N(CC(=O)Nc2cccc(C)c2)c2ccc(C)cc2)cc1OC	/	/	/	/	/	-2.9%
COc1cc(/C=N/n2cnnc2)ccc1OCc1ccccc1	3.6%	-2.7%	-17.0%	-4.9%	7.9%	-12.5%
Cc1cc(N2CCCC2)ccc1/C=C1\NC(=S)N(C)C1=O	9.6%	?	3.16µM*	-4.9%	/	13.5µM*
CC(=O)Nc1sc(/C(C#N)=C/c2ccc(Cl)c(Cl)c2)nc1-c1ccc(C)cc1	-4.5%	0.5%	-2.3%	-2.8%	-32.0%	-0.5%
CC12CCC(C(=O)Nc3nc4ccc(Br)cc4s3)(OC1=O)C2(C)C (centres undefined)	13.9%	?	?	-0.2%	?	19µM*
CCn1cc(CNCc2cn(C)nc2-c2ccc(C3CCCCC3)cc2)cn1	-0.3%	-2.2%	-2.0%	/	/	15.1µM*
CCn1cnc2cc(NC(=O)c3ccco3)ccc21	18.4µM*	2.82µM*	1.58µM*	-16.0%	5.01µM*	10.7µM*
COc1cc(-c2nc3cnccn3c2Nc2ccc(C)cc2)ccc1O	13µM*	1.1%	-2.6%	19.1%	17.8µM*	-8.9%
COc1ccc(C(=O)c2ccc(Cl)cc2)cc1	20.6µM*	14.7%	27.2%	-0.9%	-8.7%	?

High-throughput results from PubChem BioAssay.
